The panel holds about 83,000 compounds, 20% with a hit somewhere; the sample as a whole holds those more often.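 Activity criterion: percent growth below 10, measured after cells in 96-well plates were exposed to a single compound concentration for 48 hours.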 Calls of active or inactive are those of the source.
What follows are compounds tested on MDA-MB-468 breast (assay: NCI-60 one-dose screen, 48 h (100 = growth as untreated, 0 = no growth, -100 = all killed)). Details: 10 µM unless noted.
With `COC(=O)/C=C1\SC(=Nc2cccc(OC)c2)N(CCc2c[nH]c3ccccc23)C1=O` the growth was 64% (inactive).
With `Cc1cc(O)ccc1O` the growth was 107% (inactive).
In the case of `CC(C)(C)[Si](C)(C)OCC1OC(n2cnc3c(N)ncnc32)CC1OS(C)(=O)=O` (stereo not given), the growth is reported as 99.7% (inactive).
`Cc1ccc(/C=C2\SC(=S)N(CC(=O)NCCCN3CCOCC3)C2=O)cc1` was tested, and the growth was 94.9% (inactive).
With `CCCCCN1C(=O)CCC1=O` the growth was 108% (inactive).
`O=C(Nc1cc(Cl)ccc1O)c1cccc(Nc2ccnc(C(F)(F)F)c2)c1` was tested, and the growth was 16% (inactive).
`COc1cc(C(=O)n2nc(NCCCc3ccccc3)c3cc(N)ccc32)cc(OC)c1OC` was tested, and the growth was 91.4% (inactive).
With `CCCCCCCCCCCCCCCCn1cc[n+](C)c1` the growth was -79% (active).
For `O=C(CCc1nnc2sc(/C=C\c3ccccc3)nn12)c1nc2ccccc2[nH]1`, the growth was 76.7% (inactive).
With `CC(C)(O)c1cncc(-c2ccc3ncnc(NCc4ccccc4)c3c2)c1` the growth was 64.8% (inactive).
For `CCN(CC)CCNC(=O)c1c(C)[nH]c(/C=C2\C(=O)Nc3ccc(F)cc32)c1C`, the growth was -56.4% (active).
With `Cc1ccc(-n2c(-c3cc4c([nH]c5ccccc54)c(-c4cccc(O)c4)n3)n[nH]c2=S)cc1` the growth was -32.3% (active).
With `COc1cc2c(c(OC)c1OC)CCC(c1cccc(C(=O)Nc3ccc([N+](=O)[O-])cc3)c1)O2` (stereo not given) the growth was 38.2% (inactive).
For `CC(=O)Nc1ccc(C(=O)/C=C/c2ccc(N(C)C)cc2)cc1`, the growth was 95.6% (inactive).
`C#CCSc1nnnn1-c1ccccc1` was tested, and the growth was 22.3% (inactive).
In the case of `COc1cc(C(=O)CCCl)ccc1O`, the growth is reported as 94.7% (inactive).
For `COc1ccc(-c2cc(=O)[nH]c3c(OC)c4ccccc4c(OC)c23)cc1`, the growth was -0.192% (active).
For `Cc1ccc(/C=C2\COc3ccc(O)c(O)c3C2=O)cc1`, the growth was -18.5% (active).
`C[C@@H]1C[C@H]2C(=O)OCC(NC(=O)[C@H](Cc3cc(F)cc(F)c3)NC(=O)Nc3ccc(Cl)cc3F)C(=O)N3CCC[C@H]3C(=O)N3CCCC[C@H]3C(=O)N[C@@H](C)C(=O)N2C1` (stereo not given in full) was tested, and the growth was -6.95% (active).
With `N=C1CC(=O)NN1C(=O)CSc1nc2sc3c(c2c(=O)n1-c1ccc(Cl)cc1)CCCC3` the growth was 106% (inactive).
In the case of `CCCCCC/C=C1\CCC(CN2CCCC2)C1=O` (stereo not given), the growth is reported as 73.2% (inactive).
In the case of `COc1ccc(/C(=C/c2cc(OC)c(OC)c(OC)c2)[N+](=O)[O-])cc1`, the growth is reported as -75.2% (active).
`[Cl][Ru].c1ccc(-c2cccc(-c3ccccn3)n2)nc1.c1ccc(-c2ccnc3c2ccc2c(-c4ccccc4)ccnc23)cc1` was tested, and the growth was -21.4% (active).
For `COc1ccc(-c2cc(/C=C3\C(=O)Nc4ccc(OC)cc43)[nH]n2)cc1`, the growth was 19% (inactive).
In the case of `O=S(=O)(Nc1ccc(Br)c(Cl)c1)c1ccc(-c2cnc(C3CC3)o2)cc1`, the growth is reported as -23.9% (active).
`CCOC(=N)c1ccc(C(=N)OCC)cc1` was tested, and the growth was 106% (inactive).
`COc1cccc(/C=C/C(=O)Nc2cc(OC)c3c(c2)OCO3)c1` was tested, and the growth was 92.6% (inactive).
With `CC(C)c1ccc(C(=O)OC(=O)c2ccc(C(C)C)cc2)cc1` the growth was 110% (inactive).
`COc1ccc2nc3ccccc3c(NCCNCC(C)O)c2c1` (stereo not given) was tested, and the growth was -24.6% (active).
For `O=C1CC[C@@H]2CCCC[C@@H]2C1`, the growth was 125% (inactive).
In the case of `O=C1Nc2ccccc2/C1=C/C(=O)c1ccc(N2CCOCC2)cc1`, the growth is reported as 85% (inactive).
With `O=CCCCOCc1ccccc1` the growth was 112% (inactive).
In the case of `OC(COc1ccccc1Cl)CN1CCN(c2ccc(Cl)cc2)CC1` (stereo not given), the growth is reported as 95.7% (inactive).
For `NS(=O)(=O)Oc1ccc2c(ccn2C(=O)C23CC4CC(CC(C4)C2)C3)c1`, the growth was 90.8% (inactive).
In the case of `CC(C)NS(=O)(=O)c1cccc(-c2ccc3c4c(n(CCCN(C)C)c(=O)c3c2)-c2ccccc2C4=O)c1`, the growth is reported as 99.3% (inactive).
For `Nc1c(C(=O)O)cc(Cl)cc1[N+](=O)[O-]`, the growth was 96.2% (inactive).
With `Cc1cccc(/C=N/n2c(-c3ccc(Cl)cc3)nc3c(Br)cc(Br)cc3c2=O)c1` the growth was 46.7% (inactive).
With `COc1cc(-c2c3c(c(Br)n2Cc2ccccc2)-c2nc(N)sc2CC3)cc(OC)c1OC` the growth was 73.4% (inactive).
For `CCCCCCCCCCCCCCCCOc1ccc(S(=O)(=O)N(C)C)cc1[N+](=O)[O-]`, the growth was 84.2% (inactive).
`COc1cc(/C=N\NC(=O)c2ccc3nc(-c4ccc(Br)cc4)[nH]c3c2)cc(OC)c1OC` was tested, and the growth was 37.2% (inactive).
